High-throughput results as filed in PubChem BioAssay.
In the library only some 3.9% were active in any assay of this set; here they are far more common.
MITF act – activators of MITF-driven TRPM1 promoter activity in SK-MEL-5 cells. SK-MEL-5 TRPM1-promoter luciferase, 24 h; % of positive control, neutral wells = 0. 300,000 tested, 0.75% active. activation, % at 12.5 µM;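 active = mean activation of at least 80% with every replicate also reaching 80%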;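 also: 0% = neutral control wells and 100% = parthenolide positive control wells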
HSF1 inhib – HSF1 inhibition; NIH3T3-HGL HSE-luciferase, MG132-induced, luminescence 8 h; active compounds read low; activity change, negative = inhibition, % at 7.5 µM (by protocol); 300,000 tested, 0.77% active;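 active = more than half of replicate wells show activity change below -50%, luminescence cut by over half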;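 also: luciferase reports HSF-1 transcriptional activity via heat shock element; 0% = median of DMSO wells and -100% = zero luminescence signal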
Wnt bcat act – activates Wnt/beta-catenin signaling in a reporter cell assay; activator, plate reader; activation, % at 9.35 µM; 300,000 tested, 1.2% active; in the data active = activation above about 30%, passing the limit was not always enough;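 also: 0% = neutral control wells and 100% = positive control wells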
HSF1 activator – increases HSF-1 driven luciferase reporter signal; NIH3T3-HGL HSF-1 luciferase reporter, MG132, 8 h; 100% = twice DMSO control signal; activation, % at 9 µM; 300,000 tested, 1.7% active;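 active = mean replicate activation of at least 50% with a set share of replicates each reaching 50%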;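 also: 0% = median of the neutral control wells and 100% = twice that signal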
esBAF inh – inhibitors of esBAF chromatin remodeling in mouse ES cells; Bmi1-luciferase knock-in reporter, 24 h; 100% = twice the neutral-well signal; reporter increase, % at 12.5 µM; 350,000 tested, 2% active; in the data active = activation above about 40%;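 also: 0% = median of the plate's neutral control wells and 100% = double that signal; a rise in the Bmi1 reporter signal indicates esBAF inhibition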
Numbers without * were called inactive; u = inconclusive; x = no result shown.

SMILES | MITF act | HSF1 inhib | Wnt bcat act | HSF1 activator | esBAF inh
CN(c1ccccc1)c1ccc(/C=C/[N+](=O)[O-])cc1 | -91 | 164 | 3 | 198* | x
C/C=C/c1ccc([C@@H]2[C@@H](CN(C)C(=O)CN(C)C)N(C(=O)C3CC3)[C@H]2CO)cc1 | x | x | x | x | 3
Cc1noc(C)c1S(=O)(=O)Nc1ccc2c(c1)C(=O)N([C@@H](C)CO)C[C@H](C)[C@@H](CN(C)Cc1ccccc1)OCCCC[C@H](C)O2 | x | x | x | x | 2
CO[C@@H]1CN(C)C(=O)c2ccc(NC(=O)C3CCOCC3)cc2OC[C@H](C)N(C)C[C@H]1C | x | x | x | x | -5
Cc1ccc(NC(=O)CN(C)C(=O)C2COc3ccccc3O2)cc1 (stereo unspecified) | -6 | -5 | -1 | -8 | x
COCCNC(=O)C(OC(=O)c1cccs1)c1ccccc1 (stereo unspecified) | x | -55* | -5 | -63 | 7
Cc1ccc(C)n1-n1cnc2sc(-c3ccccc3)cc2c1=O | 16 | 12 | x | 48 | 18
CN(C[C@H]1N[C@H](CO)[C@H]1c1ccc(-c2cccc(F)c2)cc1)S(C)(=O)=O | x | x | x | x | -1
CC(C)N1C(=O)CN(C2CCCCCC2)C(=O)C1c1ccccc1F (stereo unspecified) | 7 | -56* | 15 | -64 | 33
Cc1cccc(C(=O)O/N=C(\N)c2ccccn2)c1 | -33 | -49 | -4 | -52 | -73
Cc1nn(-c2ccccc2)c2sc(C(=O)N3CCc4ccccc4C3)cc12 | 4 | 4 | -20 | 11 | -1
COCC(=O)N[C@@H]1CC[C@@H](CC(=O)N2CCCCC2)O[C@@H]1CO | x | x | x | x | -1
Cc1noc(N)c1C(=O)Nc1ccc(C(C)(C)C)cc1 | 86* | 24 | 51* | 10 | x
CCn1cnc2sc(-c3ccccc3)cc2c1=O | 45 | 30 | 19 | 50 | 49*
O=C(Nc1cccc(-c2cn3c(n2)SCC3)c1)c1ccc2ccccc2n1 | 63 | 1 | 41* | -6 | 60*
O=C(Nc1cnc2ccccc2c1)N1CCOCC1 | 27 | 7 | x | 26 | x
Cc1noc(C)c1NC(=O)Nc1cccc2c1O[C@@H](CN(C)C(=O)Nc1ccc(F)cc1)[C@H](C)CN([C@H](C)CO)C2=O | x | x | x | x | 1
COc1ccc(NC(=O)COc2cccnc2[N+](=O)[O-])cc1OC | 3 | -3 | 0 | 2 | 5
O=C(NC[C@H]1[C@H](c2ccccc2)[C@H](CO)N1Cc1ccccn1)C1CCC1 | x | x | x | x | 9
CO[C@@H](CN(C)Cc1ccc2c(c1)OCO2)[C@H](C)CN(C(=O)Nc1ccc(F)cc1)[C@H](C)CO | x | x | x | x | -2
CC(=O)Oc1ccc2occ(C(=O)c3ccccc3)c2c1 | x | 28 | 0 | 63* | x
CCC(=O)N1c2ccc(S(=O)(=O)CCC(=O)Nc3ccc(OC)cc3OC)cc2CC1C (stereo unspecified) | 6 | 20 | 0 | 53* | 7
Cc1cccc(/C=N/NC(=O)c2ccc(Br)cc2)c1 | 62 | 10 | x | 21 | 59*
CO[C@@H]1CN(C)C(=O)c2cc(NS(=O)(=O)c3cn(C)cn3)ccc2OC[C@H](C)N(Cc2cccc(F)c2)C[C@H]1C | x | x | x | x | 1
CCSc1nnc(-c2ccc(S(=O)(=O)NCc3cccs3)cc2)o1 | 2 | -68* | -2 | -71 | 2
SMILES | MITF act | HSF1 inhib | Wnt bcat act | HSF1 activator | esBAF inh
CC(C)NC(=O)N(C)C[C@H]1Oc2ccc(NC(=O)Nc3ccccc3)cc2C(=O)N([C@H](C)CO)C[C@@H]1C | -2 | x | 36* | x | -6
COc1ccc(-c2ccc3oc(-c4ccsc4)cc3c2)cc1 | 43 | -15 | 28 | -35 | 64*
O=C(c1ccc(F)cc1)n1ccc(-c2cnc(-c3ccccc3)s2)n1 | 67 | 25 | x | 41 | 27
Cn1cc(/C=C(\C#N)C(=O)Nc2ccccc2O)c2ccccc21 | 40 | 11 | x | 9 | 64*
COc1ccc(/C(O)=C2/C(=O)C(=O)N(CCN3CCOCC3)C2c2ccccn2)cc1 (stereo unspecified) | 3 | x | u | x | 44*
COC(=O)c1ccc2c(=O)[nH]c(CSc3nc(-c4ccc(F)cc4)cs3)nc2c1 | -7 | -5 | 0 | -7 | x
CCCOc1ncnc2c1[nH]c1ccc(OC)cc12 | x | 27 | 52* | u | x
Cc1nn(-c2ccccc2)c(Cl)c1C(=O)N1CCN(c2ncnc3c2cnn3-c2ccccc2)CC1 | -50 | -77* | x | -82 | 9
C[C@H](CO)N1C[C@H](C)[C@@H](CN(C)S(=O)(=O)c2ccc(F)cc2)Oc2ccc(NC(=O)Nc3cccc4ccccc34)cc2CC1=O | x | x | x | x | -2
OC12CCCCC1C(c1ccc3c(c1)OCO3)N(Cc1ccc(F)cc1)CC2 (stereo unspecified) | 2 | 23 | x | 54* | -4
O=C(Nc1ccc2c(c1)OCCO2)c1cncc(Br)c1 | x | 15 | 41* | 40 | 4
Cc1ccc(C(=O)CSc2nnc3ccccn23)c(C)c1 | 12 | 11 | 33* | 22 | x
COCC(=O)Nc1ccc2c(c1)OC[C@H](C)N(Cc1ccccc1F)C[C@H](C)[C@@H](OC)CN(C)C2=O | x | x | x | x | 6
O=C(CSc1nnc(-c2ccc(O)cc2)o1)Nc1ccc2c(c1)OCCO2 | 50 | 16 | x | 35 | -10
Oc1ccc(-c2nnc(SCC3CCCCC3)o2)cc1 | x | 13 | 53* | 19 | u
C[C@@H]1CN([C@@H](C)CO)S(=O)(=O)c2ccc(-c3cccnc3)cc2O[C@H]1CN(C)C(=O)NC1CCCCC1 | x | x | x | x | -1
COc1ccc(-n2c(C)n[nH]c2=O)cc1 | -2 | -3 | -1 | 0 | -1
O=C(C[C@@H]1CC[C@H](NC(=O)CN2CCOCC2)[C@H](CO)O1)NCCc1ccncc1 | x | x | x | x | -3
Nc1c(-c2ccccc2)cnc2ncnn12 | x | -3 | x | -5 | 8
CCc1ccc(CN(C(=O)c2cc3ccccc3oc2=O)C2CCS(=O)(=O)C2)cc1 (stereo unspecified) | x | 24 | x | 48 | 86*
CN(C)CC(=O)Nc1ccc2c(c1)[C@@H]1C[C@@H](CC(=O)N3CCCCC3)O[C@H](CO)[C@@H]1O2 | x | x | x | x | -2
Cc1ccc(NC(=O)CCCCCN2C(=O)c3ccccc3C2=O)nc1 | 8 | 10 | -5 | 54* | 3
Cc1nn(C)cc1NC(=O)C[C@H]1CC[C@H]2[C@H](COc3ccc(NC(=O)C4CCOCC4)cc3C(=O)N2C)O1 | x | x | x | x | -7
Cn1c(SCc2ccccc2)nnc1-c1cccs1 | u | 5 | x | 2 | 59*
CC1(C(=O)Nc2nc3ccccc3s2)CC1(Br)Br (stereo unspecified) | 83* | 9 | 14 | 20 | u
SMILES | MITF act | HSF1 inhib | Wnt bcat act | HSF1 activator | esBAF inh
CCOC(=O)C1=C(CSc2nc(-c3ccccc3)ccc2C#N)OC(N)=C(C#N)C1c1ccc(OC)cc1 (stereo unspecified) | 72 | -12 | x | -20 | 54*
COc1ccccc1NC(=O)CN1CCN(CC(=O)Nc2ccccc2Cl)CC1 | -6 | 157 | -1 | 243* | 0
Cc1ccccc1-c1nc(Cc2ccccc2)no1 | 118* | 16 | 17 | 28 | 60*
COc1ccc(NS(=O)(=O)c2ccc3ccccc3c2)c2ncccc12 | -28 | 311 | -5 | 393* | x
C(=N/Nc1nccs1)/c1cccnc1 | -3 | 6 | 2 | 16 | x
Cc1ccc(C2/C(=C(/O)c3cnn(-c4ccccc4)c3C)C(=O)C(=O)N2CCCN2CCOCC2)o1 (stereo unspecified) | x | 15 | x | 32 | x
CC(/C=N/N1CCN(c2ccccc2)CC1)=C\c1ccco1 | 61 | 24 | 21 | 42 | 2
CCOC(=O)c1c(C)[nH]c(C(=O)OCC(=O)NCc2ccco2)c1C | x | x | x | x | 49*
CNC(=O)C[C@@H]1CC[C@@H]2[C@@H](COc3ccc(NC(=O)NC4CCCC4)cc3C(=O)N2C)O1 | x | x | x | x | -1
